High-throughput results: PubChem BioAssay, National Center for Advancing Translational Sciences (NCATS)
KB-V1 cytotox: kills drug-selected multidrug resistant KB-V1 cells. KB-V1 MDR cells viability, CellTiter-Glo, 72 h. Potency, µM (series often up to 46.1 µM), actives largely listed as cytotoxic. 400,000 tested, 3.4% active. AID 1347076; also: % is scaled to controls: 0 for no effect and ±100 for the full control effect; nearly all actives have a fitted effect of over 60% in size
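Compound-treated KB-V1 multidrug-resistant cells, 72 h, 37 degrees C; viability by CellTiter-Glo. Fitted qHTS curves give the values.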
S2 tox: cell viability loss in ATXN counter-screen. S2 cells (HEK-293 line with an ATXN2-luciferase reporter) viability, CellTiter-Fluor protease fluorescence, 24 h. Potency, µM (top dose mostly 56.7 µM), actives largely listed as cytotoxic. 400,000 tested, 0.49% active. AID 651635; also: nearly all actives have a fitted effect of over 40% in size
HT1080 IDH1KD tx: kills HT-1080 cells with IDH1 knockdown; Potency, µM (series often up to 46.1 µM), for the others: top-dose activity, negative = toxicity, usual class: cytotoxic; 360,000 tested, 2% active; HT-1080 IDH1 knockdown viability, ATP luminescence, 48 h;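 also: 0% = DMSO wells and -100% = cell-free medium wells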
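Cytotoxicity counter-line: IDH1KD HT-1080, 48 h, CellTiter-Glo. Curves classed by r2, magnitude and activity.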
HT1080-NT tox: kills 2HG-producing HT-1080-NT fibrosarcoma cells | HT-1080-NT fibrosarcoma viability, CellTiter-Glo ATP luminescence, 48 h | Potency, µM (titrated, usually from 46.1 µM), without a hit: at the top dose activity, negative = less viability, usual class: cytotoxic | 360,000 tested, 1.6% active | AID 686970;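 also: NT is the 2HG producing partner of a matched IDH1 knockdown line; 0% = DMSO-treated cells and -100% = media-only wells without cells; nearly all actives have a fitted effect of over 55% in size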
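Luminescent CellTiter-Glo readout after 48 hours of compound exposure at 37 degrees C defined viability of HT-1080-NT cells. Activity was normalized to DMSO wells and cell-free media wells; concentration-response curves were fitted and assigned curve classes.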
KB-3-1 tox: kills parental KB-3-1 adenocarcinoma cells; KB-3-1 viability, CellTiter-Glo ATP luminescence, 72 h; Potency, µM (top dose mostly 46.1 µM), most hits filed as cytotoxic; 400,000 tested, 1.4% active; AID 1347075; also: % is scaled to controls: 0 for no effect and ±100 for the full control effect; nearly all actives have a fitted effect of over 60% in size
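Parental KB-3-1 viability, qHTS format: 72 h compound exposure, 37 °C; CellTiter-Glo; media-only wells and DMSO plates as controls; concentration-effect fits on corrected data.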
ATXN2 expr inh: ATXN2 expression inhibition; HEK-293 ATXN2-luciferase reporter, luminescence, 24 h; Potency, µM (series often up to 57 µM), inactives show top-dose activity change, negative = inhibition, actives largely listed as inhibitors; 360,000 tested, 0.72% active; also: % is scaled to controls: 0 for no effect and ±100 for the full control effect; nearly all actives have a fitted effect of over 55% in size
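qHTS (up to 57 uM final) was run with 24 h compound exposure of reporter cells at 37 °C. Each well was multiplexed: SteadyGlo luminescence measured ATXN2-luciferase expression after a fluorogenic Gly-Phe-AFC viability readout (25 uM final).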
Active calls of the source: *; i = inactive; ? = inconclusive; / = no result shown; ! = a repeat was not active; [ ] = remark or other dose. In the library only some 6.2% were active in any assay of this set; here they are far more common. Calls follow the shape of the dose curve; as a rule, active = well fitted curve in the direction sought with a large enough effect; inconclusive = small, poorly fitted or top-dose-only effect, or another doubt; inactive = no such curve, though single readings can be large; an effect the other way counts as inactive or inconclusive. Potency is read from the fitted curve at half-maximal effect.

SMILES | KB-V1 cytotox | S2 tox | HT1080 IDH1KD tx | HT1080-NT tox | KB-3-1 tox | ATXN2 expr inh
COc1ccc(Cl)cc1NC(=O)Cn1nnc(C(=O)NCc2cccs2)c1N | ? | ? | / | / | 7.3µM* | -21%
COc1ccc(CC(=O)N/N=C/c2c(C)n(C)c3ccccc23)cc1OC | ? | ? | 13µM* | ? | ? | /
Cc1onc(-c2ccccc2Cl)c1C(=O)Nc1cccc(-c2nc3ncccn3c2C)c1 | 8.2µM* | i | -8% | -2% | i | 1%
C/C(N)=C(/C#N)C(=O)CSc1nc2cc(Cl)ccc2s1 | ? | i | -16% | 35µM* | i | -14%
Cc1cccc(Cn2nnc(C(=O)Nc3cc(C)ccc3C)c2N)c1 | ? | ? | / | / | i | -38%
CCCC(CCC)=NNc1ccc(S(=O)(=O)Nc2ccccc2OC)cc1[N+](=O)[O-] | 12µM* | i | 4% | 3% | i | 0%
CC(=O)Nc1nonc1-c1nnc(SCc2ccc(F)cc2Cl)n1C | i | i | / | / | i | 9%
Cc1cc(C)c2c(c1)/C(=C/C(=O)c1ccc(Br)s1)C(=O)N2 | 23µM* | ? | ? | ? | 18µM* | 18µM*
CN(C)c1ccc(CNC(=O)c2ccc(NC(=O)N3CCCCc4ccccc43)cc2)cc1 | i | i | / | / | i | 6%
Cc1nn(-c2ccccc2)c(C)c1/C=N/NC(=O)c1ccccc1O | i | i | -2% | 1% | i | 13%
COc1ccc(C(Nc2cc(C)ccn2)c2ccc3ccc(C)nc3c2O)cc1 (centres undefined) | i | i | -8% | -20% | i | 1%
CCOc1ccc(NC(=O)Cn2c(=O)n(Cc3nc(-c4ccccc4)no3)c(=O)c3ccccc32)cc1 | i | / | / | / | i | /
CCc1ccc(C2NC(=S)NC3=C2C(=O)N(c2ccccc2OC)C(c2ccc(CC)cc2)N3)cc1 (centres undefined) | ? | ? | -3% | 1% | i | ?
Cc1ccc(CN=C(N)Nc2nc(C)cc(C)n2)cc1 | i | i | 7.3µM* | 7.3µM* | 2.6µM* | -26%
O=c1oc2ccccc2c(N2CCCCC2)c1CN1CCCCC1 | i | i | 5% | 12% | i | -4%
CSc1ccc(NC(=O)N2CCN(c3nc4ccccc4s3)CC2)cc1 | 2.6µM* | ? | -5% | 2% | ? | -20%
CCCCCCCCCC[n+]1cccc2cc(Br)ccc21 | ? | / | / | / | 1.3µM* | /
CCOc1ccccc1NC(=O)C1CCCCN1S(=O)(=O)c1ccccc1 (centres undefined) | 8.2µM* | ? | -2% | -1% | ? | -11%
Cn1c(=O)n(C)c2cc(NS(=O)(=O)c3ccc(F)cc3)c(NCc3ccccc3)cc21 | ? | i | / | / | i | 26%
CCOC(=O)CNC(c1ccccc1)c1cc(Br)ccc1NC(=O)c1cccc(Cl)c1 (centres undefined) | ? | ? | / | / | i | -17%
Fc1ccc(Cn2cccc2C2=NC(c3ccccc3)CO2)cc1 (centres undefined) | i | i | 5% | 0% | i | 6%
O=C(O)CCSc1ncnc2sc(-c3ccccc3)cc12 | i | i | -1% | 28% | i | 2µM*
C#CCSc1nc2sc3c(c2c(=O)n1-c1cccc(OC)c1)CCN(C(C)=O)C3 | i | i | / | / | i | -9%
CC(/C=N/NC(=O)c1cc(-c2ccc(C)s2)[nH]n1)=C\c1ccccc1 | ? | ? | 7.3µM* | 5.2µM* | 21µM* | -21%
CN(C)/C(Cn1cncn1)=C1/N=C(c2c(F)cccc2F)OC1=O | i | i | -2% | 3% | i | /
SMILES | KB-V1 cytotox | S2 tox | HT1080 IDH1KD tx | HT1080-NT tox | KB-3-1 tox | ATXN2 expr inh
O=C1C=C(C2CCCCC2)C(=O)c2ccccc21 | i | i | 1% | 2% | i | -4%
CCSc1nc(N)nc2c1ncn2C1OC(CO)C(O)C1O (centres undefined) | i | i | -4% | -1% | i | 0%
O=C(Nc1ccc(N2CCN(C(=O)c3ccco3)CC2)c(Cl)c1)c1cccnc1 | i | i | -3% | 4% | i | -12%
O=C(NCCc1nnc2n1CCN(Cc1ccc(F)cc1)CC2)c1ccc(F)cc1 | / | i | / | / | / | /
CC1CN(C(=O)c2cc(S(=O)(=O)N3CCCCC3)ccc2Cl)CC(C)O1 (centres undefined) | 21µM* | ? | 6% | 12% | i | 5%
Cc1cccc(NC(=S)NC2CC3CCCC(C2)N3Cc2cccs2)c1C (centres undefined) | i | i | ? | 11µM* | i | -8%
CN1CCC(N(C)S(=O)(=O)c2ccc(NC(=O)c3ccc(S(=O)(=O)N(C)C)cc3)cc2)CC1 | i | i | 16% | 5% | i | -7%
O=c1c2ccccc2n2c(-c3ccc(Cl)cc3)nnc2n1CCc1ccccc1 | i | i | / | / | i | 6%
CCOC(=O)c1c(NC(=O)C2COc3ccccc3O2)sc(C(C)=O)c1C (centres undefined) | i | i | 1%[9.24 µM] | -18% | i | -16%
CC(CSc1nnnn1-c1ccccc1)Cn1c(N2CCCC2)nc2c1c(=O)[nH]c(=O)n2C (centres undefined) | 2.3µM* | i | 0% | 9% | i | 14%
Oc1ccccc1-c1nc(NCCN2CCOCC2)c2ccccc2n1 | 16µM* | ? | 21µM* | 21µM* | ? | -16%
CC(C)CC(=O)NC(=S)NNC(=O)c1ccc([N+](=O)[O-])cc1 | i | i | -23% | -19% | ? | ?
CCOC(=O)C1CCCN(c2ncnc3c2cnn3-c2ccc(OC)cc2)C1 (centres undefined) | ? | i | 15% | 7% | i | -5%
COc1ccc(/C=N/NC(=O)c2cccc(NC(=O)c3ccccc3Cl)c2)cc1OC | i | i | -25% | -26% | i | 11%
Cn1cnc([N+](=O)[O-])c1Sc1ncnc2nc[nH]c12 | ? | ? | 4.1µM* | 4.1µM* | 1.8µM* | -9%
CC(=O)Nc1ccc(S(=O)(=O)NC2(C(F)(F)F)C(=O)Nc3c2c(=O)[nH]c(=O)n3-c2ccc(C)cc2)cc1 (centres undefined) | i | i | / | / | ? | -9%
CCc1ccccc1NC(=O)Cn1nnc(C(=O)NCc2cccc(OC)c2)c1N | ? | i | ? | -3% | 7.3µM* | /
O=C(Nc1ccc(Cl)c(Cl)c1)N[C@@H]1CC[C@@H](CCn2cc(C3CCCCC3)nn2)O[C@@H]1CO | i | / | 23µM* | 21µM* | ? | /
CC(=O)Nc1ccc(C(C#N)c2ccccc2)cc1 (centres undefined) | i | i | 5% | 8% | i | 13%
Nc1nc(N)c(N=O)c(OCC2CCCCC2)n1 | ? | ? | 18µM* | ? | i | 7%
